High-throughput results deposited in PubChem by Broad Institute.
IDE exosite inh: exo-site inhibitors of human insulin-degrading enzyme. purified IDE, FL-6b probe fluorescence polarization; active compounds read low. z-score at 20 µM. P14735. AID 1259349. actives 6.3% (n = 17,000);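 active means z-score of -3 or lower, meaning strong loss of probe binding signal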;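 further: His-tagged human IDE residues 42-1019 made in E. coli with 30 nM FL-6b probe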
Target sequence (P14735 42-1019 limits assumed): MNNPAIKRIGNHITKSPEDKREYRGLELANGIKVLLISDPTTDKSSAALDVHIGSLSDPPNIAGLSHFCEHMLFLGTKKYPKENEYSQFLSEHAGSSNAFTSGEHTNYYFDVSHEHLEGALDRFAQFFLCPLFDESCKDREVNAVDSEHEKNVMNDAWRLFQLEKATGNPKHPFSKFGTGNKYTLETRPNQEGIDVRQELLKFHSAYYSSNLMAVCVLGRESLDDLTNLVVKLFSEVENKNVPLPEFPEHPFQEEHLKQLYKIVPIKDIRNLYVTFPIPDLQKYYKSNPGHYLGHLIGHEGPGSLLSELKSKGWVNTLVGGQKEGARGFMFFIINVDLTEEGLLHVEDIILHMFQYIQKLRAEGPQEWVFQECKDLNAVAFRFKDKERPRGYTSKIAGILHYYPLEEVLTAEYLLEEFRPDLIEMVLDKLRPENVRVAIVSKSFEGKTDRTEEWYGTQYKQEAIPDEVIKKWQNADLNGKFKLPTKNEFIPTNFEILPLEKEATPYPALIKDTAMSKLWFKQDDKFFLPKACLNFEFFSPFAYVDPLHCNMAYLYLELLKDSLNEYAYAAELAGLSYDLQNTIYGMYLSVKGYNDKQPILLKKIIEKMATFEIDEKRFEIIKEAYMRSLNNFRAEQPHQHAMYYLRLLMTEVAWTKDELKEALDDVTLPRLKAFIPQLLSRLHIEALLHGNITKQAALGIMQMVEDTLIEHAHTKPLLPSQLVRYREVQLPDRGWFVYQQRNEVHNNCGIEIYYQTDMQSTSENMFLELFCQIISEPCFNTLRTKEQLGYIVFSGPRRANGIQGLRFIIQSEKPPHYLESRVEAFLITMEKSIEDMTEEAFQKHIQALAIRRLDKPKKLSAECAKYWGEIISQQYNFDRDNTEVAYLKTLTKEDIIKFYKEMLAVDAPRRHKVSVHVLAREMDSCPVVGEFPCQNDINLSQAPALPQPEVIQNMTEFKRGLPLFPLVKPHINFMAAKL
Numbers without * were called inactive; ! = not active in a repeat. This excerpt belongs to a sample that is enriched for hits.

SMILES	IDE exosite inh
OC[C@H]1[C@@H](c2ccc(-c3ccccc3)cc2)[C@H]2CN(Cc3cncnc3)CCCCN21	-1.26
O=C(NC[C@@H]1[C@H](c2ccccc2)[C@H](CO)N1CC1CCCC1)C1CC1	4.51
Cc1noc(C)c1NC(=O)N1C[C@H](O)COC[C@@H]2O[C@H](CC(=O)NCC3CC3)CC[C@H]21	0.901
COc1ccccc1S(=O)(=O)N1[C@@H]2CNC[C@H]1C2c1ccc(/C=C/c2ccccc2)cc1 (stereo partly drawn)	-5.24*!
COc1cccc(S(=O)(=O)N2CCCCN3[C@@H](CO)[C@@H](c4ccc(-c5ccccc5)cc4)[C@@H]3C2)c1	5.49
COc1cccc(-c2ccc([C@@H]3[C@H]4CN(C(=O)NC(C)C)CCCCN4[C@H]3CO)cc2)c1	-8.03*
O=S(=O)(c1cccs1)N1CCCCN2[C@@H](CO)[C@@H](c3ccc(/C=C/c4ccccc4)cc3)[C@@H]2C1	-3.18*
Cc1ccccc1-c1ccc(C2[C@H]3CNC[C@@H]2N3S(=O)(=O)c2ccc(F)cc2)cc1 (stereo partly drawn)	0.507
C[C@@H]1CN([C@H](C)CO)C(=O)CCCn2cc(nn2)CO[C@@H]1CN(C)C(=O)CCC(F)(F)F	0.0992
O=C(c1ccncc1)N1CC(=O)N2[C@H](CO)[C@@H](c3ccc(-c4ccccc4)cc3)[C@H]2C1	2.77
COc1ccccc1CNC(=O)C[C@@H]1C[C@@H]2c3cc(NC(=O)C4CCC4)ccc3O[C@@H]2[C@@H](CO)O1	-0.482
N#C[C@H]1[C@H](c2ccc(-c3ccccc3F)cc2)[C@@H](CO)N1C(=O)C1CCOCC1	-2.7
CO[C@H](CN(C)C(=O)c1cnccn1)[C@@H](C)CN([C@H](C)CO)S(=O)(=O)c1ccccc1	1.13
COc1ccc(S(=O)(=O)N2[C@@H]3CNC[C@H]2C3c2ccc(-c3ccncc3)cc2)cc1 (stereo partly drawn)	3.14
COc1ccc(C(=O)N2C[C@@H]3[C@H](c4ccccc42)[C@@H](CO)N3C(=O)NC(C)C)cc1	3.03
CO[C@H]1CC[C@H]2CCN(C)C(=O)[C@H](C)N(C)C(=O)c3cccc(C#N)c3OC[C@H]1O2	0.398
CCC(=O)N(CC(C)C)C[C@H]1[C@H](c2ccccc2)[C@@H](CO)N1C(=O)C1CCC1	0.716
CO[C@@H](CN(C)C(=O)C1CCOCC1)[C@H](C)CN([C@H](C)CO)S(=O)(=O)c1ccccc1	0.314
C[C@H](CO)N1C[C@H](C)[C@@H](CN(C)C(=O)c2ccccc2)Oc2ncc(C#Cc3ccccc3)cc2C1=O	-2.16
CCC(=O)N1CC(=O)N2[C@H](C1)[C@H](c1ccc(C#Cc3cccc(F)c3)cc1)[C@@H]2CO	-8.09*
Cn1cnc(S(=O)(=O)N2CCCCN3[C@H](CO)[C@@H](c4ccc(-c5ccccc5F)cc4)[C@H]3C2)c1	2.52
Cc1cccc(-c2ccc([C@@H]3[C@H](CO)N4CCCCN(S(=O)(=O)c5cccs5)C[C@@H]34)cc2)c1	-8.04*
COc1cccc(C#Cc2ccc([C@@H]3[C@@H](C#N)N(C(=O)C4CCCCC4)[C@H]3CO)cc2)c1	2.35
N#C[C@H]1[C@@H](c2ccc(-c3ccccc3F)cc2)[C@@H](CO)N1C(=O)c1ccccn1	0.488
Cc1ccc(S(=O)(=O)NCC[C@@H]2CC[C@@H](NC(=O)c3cccnc3)[C@H](CO)O2)cc1	1.76
SMILES	IDE exosite inh
OC[C@H]1[C@@H](c2ccc(/C=C/c3ccccc3)cc2)[C@@H]2CN(Cc3cccnc3)CCCCN12	-4.4*
CN1CCCCN2[C@H](CO)[C@@H](c3ccc(C#Cc4ccccc4F)cc3)[C@H]2C1	-4.72*
CC(=O)N1[C@H](CO)[C@H](c2ccccc2)[C@@H]1CN(CC(C)C)C(=O)c1ccccn1	1.15
COc1cccc(-c2ccc([C@H]3[C@H]4CN(C(=O)c5ccc6c(c5)OCO6)CCCCN4[C@H]3CO)cc2)c1	1.32
COc1cccc(-c2ccc(C3[C@@H]4CN(S(=O)(=O)c5cn(C)cn5)C[C@H]3N4)cc2)c1 (stereo partly drawn)	-1.35
Cn1cnc(S(=O)(=O)N2C[C@@H](O)COC[C@H]3O[C@@H](CC(=O)NCc4cccc(F)c4)CC[C@@H]32)c1	0.677
COc1cccc(-c2ccc([C@@H]3[C@H](CO)N4C(=O)CN(C(=O)c5ccncc5)C[C@@H]34)cc2)c1	-1.8
COCC(=O)N1CCCCN2[C@@H](CO)[C@@H](c3ccc(-c4ccc(C)cc4)cc3)[C@@H]2C1	0.0387
O=C(Nc1ccc(C(F)(F)F)cc1)N1[C@@H]2CNC[C@H]1C2c1ccc(/C=C/c2ccccc2)cc1 (stereo partly drawn)	5.86
CN(C[C@H]1N[C@@H](CO)[C@H]1c1ccc(-c2cccc(F)c2)cc1)C(=O)CC1CC1	1.86
N#C[C@@H]1[C@@H](c2ccc(-c3ccccc3F)cc2)[C@H](CO)N1C(=O)c1ccccn1	0.903
C/C=C/c1ccc([C@@H]2[C@@H](CO)N3C(=O)CN(C(=O)Cc4cccnc4)C[C@H]23)cc1	1.12
N#C[C@@H]1[C@H](c2ccc(C#Cc3ccc(F)cc3)cc2)[C@@H](CO)N1C(=O)C1CCCC1	-0.0257
COCC(=O)N1CCCCN2[C@@H](CO)[C@H](c3ccc(-c4cccc(C)c4)cc3)[C@@H]2C1	-3.13*
COCC(=O)N1CC(=O)N2[C@@H](CO)[C@H](c3ccc(C#CC4CC4)cc3)[C@@H]2C1	-1.49
CO[C@H]1CN(C)C(=O)c2cc(NC(=O)Nc3c(C)noc3C)ccc2OC[C@@H](C)NC[C@@H]1C	-0.389
CN(C)C(=O)c1cccc(-c2ccc([C@@H]3[C@@H](CO)N4C(=O)CN(C(=O)C5CCCCC5)C[C@@H]34)cc2)c1	2.76
O=C(C[C@@H]1CC[C@@H](NC(=O)C2CCOCC2)[C@@H](CO)O1)NCC1CCCCC1	2.13
CCC(=O)N1[C@H](CO)[C@@H](c2ccccc2)[C@@H]1CN(C)C(=O)CN1CCOCC1	-1.27
COc1ccccc1S(=O)(=O)N[C@H]1C=C[C@H](CC(=O)N2CCOCC2)O[C@@H]1CO	0.852
O=C1CN(S(=O)(=O)c2ccccc2)C[C@H]2[C@@H](c3ccc(C4=CCCC4)cc3)[C@H](CO)N12	3.3
C[C@@H]1CCCCO[C@@H](CN(C)CC2CCCCC2)[C@@H](C)CN([C@H](C)CO)C(=O)c2cc(NS(C)(=O)=O)ccc2O1	-0.105
CO[C@@H]1CN(C)C(=O)c2ccc(NC(=O)c3cc(C)on3)cc2OC[C@@H](C)NC[C@H]1C	-0.484
COCC(=O)Nc1ccc2c(c1)[C@H]1C[C@H](CC(=O)N[C@H](C)c3ccccc3)O[C@@H](CO)[C@H]1O2	-1.48
CCC(=O)N1CC(=O)N2[C@H](CO)[C@H](c3ccc(-c4ccccc4F)cc3)[C@@H]2C1	-2.07
SMILES	IDE exosite inh
CCC(=O)N1CC(=O)N2[C@@H](CO)[C@H](c3ccc(C#Cc4cccc(F)c4)cc3)[C@@H]2C1	-0.847
COc1cccc(C#Cc2ccc([C@@H]3[C@H](CO)N4C(=O)CN(C(=O)Cc5cccnc5)C[C@@H]34)cc2)c1	-4.12*
C[C@H]1CN([C@@H](C)CO)C(=O)c2cc(/C=C/c3ccccc3)cnc2O[C@@H]1CN(C)S(=O)(=O)c1ccccc1F	-0.0711
COc1ccccc1C#Cc1ccc([C@@H]2[C@@H](C#N)N(C(=O)C3CCC3)[C@@H]2CO)cc1	-4.63*
COc1cccc(C#Cc2ccc([C@H]3[C@H](CO)N4C(=O)CN(C(=O)Cc5ccccc5)C[C@@H]34)cc2)c1	-0.112
Cc1ccccc1-c1ccc(C2[C@H]3CNC[C@@H]2N3S(=O)(=O)c2cccc(F)c2)cc1 (stereo partly drawn)	-3.39*!
Cc1cccc(-c2ccc([C@@H]3[C@H]4CN(C(=O)c5cccnc5)CCCCN4[C@H]3CO)cc2)c1	-15.2*
